# Reference: PubChem BioAssay (Tox21)
# Results filed as inconclusive are left out. A number with no mark means an inactive call. The call rests on the fitted dose curve; in most records, active means well fitted inhibition curve with a large enough effect in the repeat runs; inconclusive means weak or mixed curves, or effect the other way; inactive means no such curve, though single readings can be large or run the other way.
# Biological target: Nuclear receptor ROR-gamma (Homo sapiens) (UniProt P51449)
# Experiment: qHTS assay to identify small molecule antagonists of the retinoid-related orphan receptor gamma (ROR-gamma) signaling pathway (AID 1159521; further: top concentration of the series differs between compounds; nearly all actives have a fitted effect of over 50% in size)
# Settings: Tet-on RORgamma CHO cells, RORE-luciferase, 16 h; series mostly up to 92.4 µM; activity change, negative = inhibition: at the top concentration
# Description: U.S. Tox21 Program National Center for Advancing Translational Sciences [NCATS] NIH Chemical Genomics Center [NCGC] U.S. Environmental Protection Agency [EPA] National Institutes of Environmental Health Sciences [NIEHS] National Toxicology Program [NTP] U.S. Food and Drug Administration [FDA] Tox21 Assay Overview: Nuclear steroid hormone receptors are involved in many biological processes including inflammatory responses, cell proliferation, and apoptosis. Environmental factors or compounds disrupting these nuclear receptor pathways and gene expression may promote susceptibility to immunotoxicants and autoimmune diseases. One important group of these expression factors are the retinoid-related orphan receptors. To assess compounds that may interfere with the retinoid-related orphan receptor gamma (ROR-gamma) transcription factor, a cell-based luciferase assay was used. The CHO cell-based assay utilizes a TET-inducible ROR expression factor and ROR response element-LUC reporter gene. Reporter gene activity was induced using Doxycycline Hyclate and measured after 16 hr incubation. Tet-on ROR gamma CHO cells were used to screen against the Tox21 10K compound library for ROR gamma antagonists by quantification of decreased reporter gene activity in terms of decreased luminescence.
# Tox21 Assay Protocol Summary: Tet-on ROR gamma CHO cells were dispensed at 1,000 cells in 4 uL of culture medium per well into white wall/solid bottom 1536-well plates using a Multidrop Combi (Thermo Scientific, Waltham, MA) dispenser. Following incubation at 37 C and 5% CO2 for 4 hr, 23 nL of compounds dissolved in DMSO, positive controls or DMSO only were transferred by a Pintool station (Kalypsys, San Diego, CA) and after 2 hr incubation at 37 C, one ul of 1 uM (final concentration) of Doxycycline Hyclate was added to all the wells by using a Flying Reagent Dispenser (FRD) (Aurora Discovery, San Diego, CA). After 16 hr incubation at 37 C and 5% CO2, 5 uL of ONE-Glo reagent (Promega Corporation, Madison, WI) was added to each assay plate using FRD. After 30 min incubation at room temperature, luminescence was quantified on a ViewLux plate reader (Perkin Elmer, Waltham, MA).
# On the % scale 0 is the no-effect control and ±100 the full control effect.
row,Compound,"activity change, negative = inhibition"
1,CCNC(=O)NCc1cccc(Cl)c1,20.1% [at 42.5 µM]
2,CCOc1ccccc1OCC1CNCCO1 (stereo not given),-6.81% [at 42.5 µM]
3,CC1OCCC1=O (stereo not given),23.3%
4,COc1cc2c(cc1OC)CN(C(=O)[C@H](C)N[C@@H](CCc1ccccc1)C(=O)O)[C@H](C(=O)O)C2,-8.32% [at 42.5 µM]
5,CCCC(=O)OCCC(C)CCC=C(C)C (stereo not given),-5.29%
6,CN(C)C(C)(C)CO,-2.94%
7,c1ccc2cnccc2c1,43.6%
8,CN(C)CCCO[C@@H]1[C@H]2OC(C)(C)O[C@H]2O[C@@H]1C(O)CO (stereo not given in full),26.3% [at 42.5 µM]
9,CC(C)C[C@@H]1[C@H](c2ccccc2)OC(=O)N1CCCN1CCCCCC1,-5.94% [at 42.5 µM]
10,CCCC(=O)OC/C=C(\C)CCC=C(C)C,13.2%
11,COC(=O)c1cc(Cl)cc(Cl)c1,6.91%
12,CC(N)CCCC(C)(C)O (stereo not given),39.5% [at 42.5 µM]
13,CN(C)CC/C=C1/c2ccccc2COc2ccc(CC(=O)O)cc21,-6.32% [at 42.5 µM]
14,Cc1cccc(Cl)c1,12.6%
15,CC(C)NCC(O)c1ccc2ccccc2c1 (stereo not given),-19.1% [at 42.5 µM]
16,CCC/C=C(\C=O)CC,-1.86%
17,COc1ccc(CCO)cc1,-2.34%
18,O=C1OCCO1,7.73%
19,O=C(O)CSCC(=O)NC1CCSC1=O (stereo not given),27.8% [at 42.5 µM]
20,CCO[Si](CC)(OCC)OCC,4.75%

row,Compound,"activity change, negative = inhibition"
1,CCOC(=O)CC1(C)OCC(C)O1 (stereo not given),-0.604%
2,Cc1c(NC(=O)c2cccnc2)c(=O)n(-c2ccccc2)n1C,18.6% [at 42.5 µM]
3,CCCc1ccc(O)cc1,0.56%
4,CC(=O)C1C(=O)C=C(C)OC1=O (stereo not given),1.84%
5,Fc1ccccc1,-16%
6,CCCCCCCCCCCCCCCCCC#N,0.275%
7,CC(C)=CCC/C(C)=C/COC=O,5.17%
8,CCOc1cccc(N)c1,21.3%
9,Cn1c(=O)c2c(ncn2CCO)n(C)c1=O,30.9% [at 42.5 µM]
10,CC(C)NC(=O)c1ccc(C=O)cc1,252% [at 42.5 µM]
11,CC(Oc1cc(Cl)ccc1Cl)C(=O)O (stereo not given),6.81%
12,CCCCCCCCCCOC(C)=O,16.9%
13,CCCCCC/C=C/C(=O)OC,26%
14,O=Cc1cc2ccccc2o1,2.36%
15,N[C@@H](CSCCCO)C(=O)O,25% [at 19 µM]
16,CC1=C(O)C(=O)C(C)O1 (stereo not given),0.244%
17,OCC1(CO)COCOC1,5.24%
18,CCCC(CC)c1ccccc1 (stereo not given),11.9%
19,CC(=O)Nc1ccc(OC(=O)c2ccccc2OC(C)=O)cc1,-11.9% [at 42.5 µM]
20,CC1(C)Oc2ccc(C#N)cc2[C@@H](N2CCCC2=O)[C@@H]1O,6.09% [at 42.5 µM]
